Screens deposited in PubChem BioAssay by Center for Chemical Genomics, University of Michigan.
This excerpt belongs to a sample that is enriched for hits.
Dicer inh = blocks human Dicer maturation of pre-miR-21; cat-ELCCA pre-miR-21 Dicer processing, chemiluminescence; hits give high values; z-score at 25 µM; 6% of 47,000 active; in the data active = z-score above about 3, passing the limit was not always enough;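 note: plate controls were vehicle for no effect and no enzyme for full effect; higher signal means more uncleaved substrate so more Dicer inhibition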
* = called active by the depositor.

SMILES	Dicer inh
O=C(c1cccnc1)N(c1ccc2oc(=O)sc2c1)S(=O)(=O)c1cccc2cccnc12	4.1*
CSC(N)=Nc1cc(Cl)ccc1Cl	2.2
CCOC(=O)C1=C(C)NC2=C(C(=O)CCC2)C1c1ccc(C)cc1 (stereo unspecified)	-2.3
CCC(=O)Nc1nonc1-c1nc2ccccc2n1CCC(C)C	-2.5
CCOc1cc(C2C(C#N)=C(N)Oc3c2ccc2ccccc32)ccc1O (stereo unspecified)	7.2*
CC1C/C(=N\O)c2cc(Cl)ccc2S1(=O)=O (stereo unspecified)	-1.8
N#C/C(=C\c1ccc(-c2cc(C(F)(F)F)cc(C(F)(F)F)c2)o1)C(=O)NCCc1c[nH]c2ccccc12	-0.31
CCCN1C(=O)C2(/C(=C(/O)c3ccc(Cl)cc3)C(=O)C(=O)N2CCN(C)C)c2ccccc21 (stereo unspecified)	0.65
O=C(Nc1cccc(-c2nc3ncccc3o2)c1)c1ccc([N+](=O)[O-])o1	-0.2
Cc1nc(N2C(=O)c3oc4ccccc4c(=O)c3C2c2cccc(O)c2)sc1C (stereo unspecified)	-0.07
CSC(C)c1ccn(S(=O)(=O)c2ccc(Cl)cc2)n1 (stereo unspecified)	13
COc1ccc(Nc2cc(C)nc3ccc(OC)cc23)cc1	2.8
Cc1ccc(C2=CC(c3ccccc3Cl)n3nc(CCCO)nc3N2)cc1 (stereo unspecified)	1.3
COc1ccc(N2C(=O)CC(NC3CCCC3)C2=O)cc1 (stereo unspecified)	-1
Cc1cc(C)n(-c2nc(-c3ccccc3)nc3c2COC(C)(C)C3)n1	-0.2
COc1cc(C2C(C(=O)OCC3CCCO3)=C(C)NC3=C2C(=O)CCC3)cc(Br)c1O (stereo unspecified)	-0.05
FC(F)(F)c1ccc(-c2nnc(SCc3c(Cl)cccc3Cl)s2)nc1	-0.24
Cc1ccc(-n2cccc2)c(NC(=O)c2cccc(C(F)(F)F)c2)c1	-1.4
CC(C)(C)OC(=O)C(C)(C)Sc1nc(-c2ccccc2)c(-c2ccccc2)o1	-0.76
Cc1ccc(NC(=S)Nc2ccc(C)c(C)c2)cc1C	-0.26
O=C(Nc1ccc(OCc2ccccc2)cc1)Oc1ccccc1N1CCCCC1	4.8*
Cc1ccc(NC(=S)Nc2ccccc2Cl)cc1NS(C)(=O)=O	-2.5
CC1=Nc2cc(Cl)c(Cl)cc2NC(C)(C)C1	7.2*
O=C(NC(=S)N1CCN(c2ncc(C(F)(F)F)cc2Cl)CC1)c1ccccc1	30*
CCOC(=O)Cc1nn(Cc2nc(C(=O)OCC)cs2)c(=O)c2ccccc12	0.22
SMILES	Dicer inh
CC(C)CC(NC(=O)Cc1ccsc1)C(=O)NNS(=O)(=O)c1ccc(Cl)cc1 (stereo unspecified)	12*
O=c1cc(-c2ccccc2)oc2ccc(-c3nn[nH]n3)cc12	0.08
Cc1[nH]c2c(C)cccc2c(=O)c1CN1CCCCC1C (stereo unspecified)	-0.72
Cc1nc(NC(=O)Nc2sc(=S)n(C)c2C)sc1C(=O)Nc1ccccc1	0.79
Nc1nnc(SCc2ccccc2Cl)s1	11*
CCC1CCC(C)N(C(=S)Nc2ccc(Cl)c(Cl)c2)C1 (stereo unspecified)	0.9
O=C(CS(=O)(=O)c1ccc(C(F)(F)F)cn1)NNC(=O)Nc1ccccc1	0.12
Clc1ccc(SCSc2ccc(Cl)cc2)cc1	-1.3
O=C(O)C1CSC(c2ccc(Cl)cc2)N1 (stereo unspecified)	-0.42
COc1ccc(NC(=O)c2c(NC(=O)COc3ccc(Cl)cc3)sc3c2CCC3)cc1	1
Cc1ccc(C2Nc3nonc3NC3=C2C(=O)CC(C)(C)C3)o1 (stereo unspecified)	0.1
O=C(CSc1nnc2ccccn12)Nc1cccc(-c2nc3ccccc3s2)c1	-1.3
O=C(CCc1ccc(O)cc1)NNC(=S)NCCc1ccccc1	-0.71
O=C(Nc1nccs1)c1ccc2noc(-c3ccccc3)c2c1	-2.1
c1ccc(NCCNc2ccccc2)cc1	0.57
Oc1ccc(Cl)cc1C1=NN2C(C1)c1ccccc1OC2c1ccncc1 (stereo unspecified)	-0.87
Cc1cc(=O)[nH]c(SCc2cccc(Oc3ccccc3)c2)n1	-0.26
CC(C)=CCC(C#N)(CC=C(C)C)C(=O)O	-1.3
Cc1cc(C)c2nc(NC3=NC(c4ccccc4)CC(=O)N3)nc(C)c2c1 (stereo unspecified)	3.5*
COc1ccc(C2c3c(oc4cc(C)c(C)cc4c3=O)C(=O)N2c2ccccn2)cc1 (stereo unspecified)	-0.09
Cc1ccccc1-c1nc(C2CCCCC2)no1	1.7
NC(=O)C1c2ccccc2Oc2ccccc21	-0.49
c1ccc(CSc2nnnn2-c2ccccc2)cc1	-1.3
O=C(O)c1ccc(S(=O)(=O)Nc2ccc3oc(=O)sc3c2)cc1	1.1
O=C(Nc1ccc2ccccc2n1)c1cc(Cl)sc1Cl	-0.11
SMILES	Dicer inh
Nc1nonc1-c1nc2ccccc2n1CC(=O)Nc1ccc(F)cc1	-1
COC(Cn1c(-c2ccccc2)n[nH]c1=S)OC	-1.6
COc1ccc(C2CC(=O)C3=C(C2)Nc2ccccc2NC3c2ccc(O)cc2)cc1 (stereo unspecified)	0.33
CC(C)(O)C#Cc1ccc(/C=N/Nc2ncc(Cl)cc2C(F)(F)F)cc1	1.8
CC(C)NC(=O)CSc1nnc(-c2ccc3ncccc3c2)n1C	3.1*
Cn1c(=O)cc2c3c(c(NS(=O)(=O)c4ccc(Cl)cc4)ccc31)C(=O)c1ccccc1-2	1.1
O=C1/C(=C\c2cc([N+](=O)[O-])ccc2SC2CCCCC2)SC(=S)N1c1ccccc1Cl	0.52
Cc1nnc(NC(=O)CCCC(=O)O)s1	3.7*
CC(C)Nc1nc(NC(C)C)nc(N(C)C#N)n1	7*
N#CC1=C(c2ccc(Cl)cc2)Sc2ccccc2NC1=O	-0.31
CCSc1sc(C(=O)OC)c(-c2cccs2)c1C#N	0.97
CC(C)(C)OC(=O)NCCNc1ccc(C(F)(F)F)cc1[N+](=O)[O-]	-1.7
CC(=O)N1N=C(c2c(-c3ccccc3)c3cc(Cl)ccc3[nH]c2=O)CC1c1ccco1 (stereo unspecified)	2.2
N#Cc1nc(COc2cccc(Cl)c2)oc1NCc1ccco1	1.2
COc1ccc(N2C(=O)C3ON(c4ccccc4)C(c4ccccc4O)C3(C)C2=O)cc1 (stereo unspecified)	4*
CCOC(=O)c1c(C)n(C)c2cc(-c3ccc(CC)cc3)c(O)cc12	3.5*
CC(C)(CO)NC(=S)Nc1ccc(F)cc1F	0.1
COc1ccc(C2Nc3c(C)cccc3-c3cc(C)nn32)cc1O (stereo unspecified)	3.9*
O=C(NCc1cccnc1)c1ccccc1C(=O)Nc1sc2ccccc2c1Cl	0.31
CSc1ccc([N+](=O)[O-])cc1C(=O)/C=C/N(C)C	6.2*
CCOc1ccc(C2C(C(=O)OCCOc3ccccc3)=C(C)NC3=C2C(=O)CC(C)(C)C3)cc1 (stereo unspecified)	0.8
Fc1ccc(-n2nnnc2-c2cnn(-c3ccccc3Cl)c2C(F)(F)F)cc1	-1.6
CNC(=O)C(NC(=O)OC(C)(C)C)C(C)OCc1ccccc1 (stereo unspecified)	-0.54
COc1cc(C2Oc3ccccc3C3CC(c4ccccc4O)=NN32)ccc1O (stereo unspecified)	11*
Cc1cc(C)c(C(=O)O)c(CC(C)(C)C(=O)O)c1	-2.3
SMILES	Dicer inh
Cc1ccccc1NC(=O)Nc1cc(-c2ccccc2)nn1C	3
O=c1c(-c2ccc3c(c2)OCCO3)coc2cc(O[C@@H]3O[C@@H](CO)[C@H](O)[C@@H](O)[C@@H]3O)ccc12	1.1
COc1cc(C2Nc3ccc4ccccc4c3C3=C2CC(C)(C)CC3=O)ccc1O (stereo unspecified)	-0.66
Cn1c(=O)c2c(nc(N/N=C/c3ccccc3)n2Cc2ccccc2)n(C)c1=O	1.2
Cc1ccc2ccc(C(Nc3ccccn3)c3cccs3)c(O)c2n1 (stereo unspecified)	2.8
Cn1c(=O)c2c(nc(N/N=C/c3cccc(O)c3)n2Cc2ccccc2Br)n(C)c1=O	3.4*
O=C1/C(=C/c2ccc3c(c2)OCO3)CCCc2ccccc21	-1.7
COc1cc(NC(=O)Cn2nc(C(F)(F)F)c3c2CCC3)c(OC)cc1Cl	-0.28
Cc1cccc(-n2ncc3ccccc3c2=O)c1	4.2*
COC(=O)CNC(=O)CSC(C)C	8.2
COc1ccc(-c2nnc3c4ccccc4c(C)nn23)cc1S(=O)(=O)N(C)C1CCCCC1	0.88
